The full ranking holds about 33,000 sequences; the median of “E-score (-0.5 to 0.5)” is about -0.0059, and the highest 2% start at about 0.26. Shown is part of a subset that was picked to be rich in the highest values.
biological target: T1, Cin5 (UniProt P40917); experiment: PBM E-score (8-mer binding enrichment) (E-score (-0.5 to 0.5)); higher = stronger / more preferred TF binding; conditions: protein concentration: 100 nM; construct: GST-full length
T1 sequence: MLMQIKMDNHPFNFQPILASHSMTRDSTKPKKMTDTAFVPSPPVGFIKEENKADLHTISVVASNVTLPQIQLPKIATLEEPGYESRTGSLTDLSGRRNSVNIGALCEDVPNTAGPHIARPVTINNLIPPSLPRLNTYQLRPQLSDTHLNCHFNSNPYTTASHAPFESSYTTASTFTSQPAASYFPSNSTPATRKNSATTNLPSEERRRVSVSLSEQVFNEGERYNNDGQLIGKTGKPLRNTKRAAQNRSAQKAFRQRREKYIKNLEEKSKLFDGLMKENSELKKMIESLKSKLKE
Description: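 Universal 'all 10-mer' protein binding microarrays (Agilent AMADID 015681) probed with GST-tagged S. cerevisiae TFs (full-length or DBD) made by in vitro transcription/translation (PURExpress), about 100-200 nM. Bound TF was detected with fluorescent anti-GST. Each ungapped 8-mer (which stands for itself and its reverse complement) is scored by the PBM enrichment score (E-score), a modified Wilcoxon-Mann-Whitney statistic from -0.5 to +0.5, computed with the Universal PBM Analysis Suite. Scale: above 0.35 generally sequence-specific binding.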

Row | Sequence | PBM E-score
1 | AAAGAAAA | 0.112
2 | ATTACGAG | 0.299
3 | GAATTCTC | 0.0994
4 | CTAACCAA | 0.0775
5 | GAATACTA | 0.267
6 | TAAATGTA | 0.191
7 | ATCCGGCA | 0.0463
8 | CTACATAA | 0.0697
9 | GCCACGCC | -0.127
10 | ATATATAC | 0.316
11 | CGTGCCTA | -0.177
12 | CAAAGTCA | 0.107
13 | CAGTCAGC | -0.0612
14 | GCGCACGC | -0.12
15 | ACTTCTAT | 0.0803
16 | AATTTATA | 0.249
17 | GGAACCAC | -0.0344
18 | CAAGACGA | -0.0306
19 | AAGACCAC | -0.205
20 | CGTATGAA | 0.188
21 | ATCGTAAC | 0.0852
22 | CATGCTGA | 0.181

Row | Sequence | PBM E-score
23 | CGTGCTGA | 0.0279
24 | CCATTACG | 0.0601
25 | CGGGCTAA | -0.184
26 | ACATATTG | 0.0935
27 | CTGCTTAC | 0.402
28 | CAAAGATA | 0.12
29 | CTACTACA | 0.173
30 | ATTCTTCG | 0.138
31 | ATCGTGTC | 0.0401
32 | ATGCTTTA | -0.0364
33 | ACTATTAC | 0.224
34 | TAAAAATA | 0.152
35 | ATTCCGCA | -0.0146
36 | GCATATGA | 0.197
37 | CTTACGAA | 0.26
38 | CACTGCCA | -0.0785
39 | ACCATCGG | -0.108
40 | GATTACTA | 0.387
41 | GATATCGA | 0.0864
42 | ATAGAATA | 0.277
43 | GGAGGATA | -0.0068
44 | CATATGTA | 0.172

Row | Sequence | PBM E-score
45 | ACTTAACA | 0.0535
46 | GCGCGCGA | 0.104
47 | AGCCAGTA | -0.0197
48 | GCCCAATA | 0.0485
49 | AGCTGCTA | -0.0218
50 | ATAATTTG | 0.208
51 | ATGTATTG | 0.304
52 | AAGTATTA | 0.0531
53 | ATGATAGC | 0.269
54 | CAAACTCG | 0.0562
55 | CCCATATA | 0.178
56 | AGTTCTAC | -0.141
57 | CTAACTAA | 0.15
58 | AATAAATT | 0.19
59 | GTATGATA | 0.275
60 | AGTAATTG | 0.132
61 | AGACAATA | 0.279
62 | AACAAATA | 0.278
63 | AATAATCG | 0.247
64 | AAGACTCG | -0.0863
65 | AATCCGGA | 0.234
66 | TAACCGGA | 0.106

Row | Sequence | PBM E-score
67 | ATGTCAGA | 0.114
68 | CTGCTATA | 0.117
69 | CTTTAGTA | -0.00776
70 | CTATTAAC | 0.115
71 | ACGTCGAT | 0.105
72 | CCCAGTAA | 0.0641
73 | CACCAGTG | -0.0701
74 | AATGCGGT | -0.0647
75 | CTTATATA | 0.348
76 | CACGGGGG | -0.401
77 | CTAATATA | 0.0911
78 | CGGACCCC | -0.295
79 | AAATTATC | 0.278
80 | GATAAGCA | 0.275
81 | CAACTCTG | -0.112
82 | AATAAATG | 0.269
83 | CACTGAAA | 0.108
84 | GTGACACA | 0.096
85 | GAGATCTC | -0.0335
86 | CGGTAACG | -0.0557
87 | GGACCAAC | -0.134
